Data on 40 compounds can be found in PubChem BioAssay (EPA / NIEHS).

Calls of active or inactive are those of the source. How the source made its calls: active means hit-call score of the fitted dose curve at least 0.9, where 1 is the maximum; inconclusive means response in the unintended direction; inactive means score below 0.9.

Estrogen receptor (Homo sapiens), sequence (P03372 whole entry, looked up, the tested form may be a part): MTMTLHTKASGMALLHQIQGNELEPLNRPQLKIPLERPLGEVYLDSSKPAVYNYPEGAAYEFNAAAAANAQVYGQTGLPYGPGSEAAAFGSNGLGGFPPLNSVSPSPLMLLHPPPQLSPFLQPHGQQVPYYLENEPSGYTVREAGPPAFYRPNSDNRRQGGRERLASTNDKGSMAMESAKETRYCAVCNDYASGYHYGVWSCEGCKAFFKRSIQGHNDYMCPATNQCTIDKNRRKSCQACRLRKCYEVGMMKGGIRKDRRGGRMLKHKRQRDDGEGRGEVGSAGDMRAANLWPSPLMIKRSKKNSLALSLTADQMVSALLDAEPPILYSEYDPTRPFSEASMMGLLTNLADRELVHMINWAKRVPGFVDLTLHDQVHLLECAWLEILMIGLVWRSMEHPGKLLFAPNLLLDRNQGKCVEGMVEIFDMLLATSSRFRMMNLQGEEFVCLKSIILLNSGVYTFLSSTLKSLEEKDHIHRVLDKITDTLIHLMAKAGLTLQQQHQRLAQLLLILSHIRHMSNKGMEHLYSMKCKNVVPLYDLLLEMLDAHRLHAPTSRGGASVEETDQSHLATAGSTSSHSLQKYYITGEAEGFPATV

In this assay the target is Estrogen receptor (Homo sapiens) (UniProt P03372). As to the kind of experiment: OT_ER_ERaERa_1440: Odyssey Thera (OT) 24-hour HEK293T Protein-Complementation Assay for Estrogen Receptor-alpha/-alpha Homodimer (AID 2283349).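 Further: hits raise fluorescence above DMSO for agonists and antagonists alike.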 The procedure:
OT_ER_ERaERa_1440 is a cell-based assay that uses HEK293T, a human kidney cell line, with measurements taken at 24 hours after chemical dosing in a 384-well plate.OT_ER_ERaERa_1440 is one of one assay component(s) measured or calculated from the OT_ER_ERaERa_1440 assay. It is designed to make measurements of protein fragment complementation, a form of binding reporter, as detected with fluorescence intensity signals by Protein-fragment Complementation technology.Data from the assay component OT_ER_ERaERa_1440 was analyzed into 1 assay endpoint. This assay endpoint, OT_ER_ERaERa_1440, was analyzed in the positive analysis fitting direction relative to DMSO as the negative control and baseline of activity. Using a type of binding reporter, measures of receptor for gain-of-signal activity can be used to understand the binding at the pathway-level as they relate to the gene ESR1. Furthermore, this assay endpoint can be referred to as a primary readout, because the performed assay has only produced 1 assay endpoint. To generalize the intended target to other relatable targets, this assay endpoint is annotated to the nuclear receptor intended target family, where the subfamily is steroidal.
Protein-fragment complementation assay, or PCA, is a method for the identification and quantification of protein-protein interactions. In the PCA, the proteins of interest ("bait" and "prey") are each covalently linked to fragments of a third protein (e.g. DHFR, which acts as a "reporter"). Interaction between the bait and the prey proteins brings the fragments of the reporter protein in close proximity to allow them to form a functional reporter protein whose activity can be measured. The OT ER alpha / ER alpha assay is a homodimer PCA of the ligand binding domain (amino acids 310-547) of human ER alpha stably expressed in HEK293T cells. […] Fluorescent signal in the basal state of the assay is very low and is primarily punctuate and cytoplasmic. Modulation of this assay is quantified as an increase in mean fluorescence intensity in the nucleus (for agonists) or in the nucleus and cytoplasm (antagonists) relative to vehicle controls, and can be quantified on a high content imaging device or a laser scanning cytometer. The latter instrument is favored for this assay because of the rapid mode of data acquisition, the ability to acquire data from the entire cell population in a well (as opposed to a fraction of the well on the high content devices) and the larger dynamic range typically achieved with this instrument. To assess sensitivity of the ER alpha/ER alpha LBD assay to ligand, cells were treated with the ER agonist 17 beta-estradiol (E2) in 10-point concentration- response format for 24 hours and monitored response on a laser scanning plate cytometer (Acumen eX3; TTP Lab Tech).
On to `CCCCC/C=C\C/C=C\CCCCCCCC(=O)O`, for which the outcome was inactive.
On to `NC(=O)Nc1ccccc1`, for which the result was inactive.
On to `c1ccc(Nc2cccc3ccccc23)cc1`, for which the AC50 is 63.1 µM (active).
As to `C=CCOC(=O)c1ccc(C(=O)OCC=C)c(C(=O)OCC=C)c1`, the compound was classed as inactive.
On the same count and under the same terms, to `CCCCC(CC)COC(=O)/C=C/c1ccc(OC)cc1` (stereo not given) belongs “inactive”; to `CCC1COC(=O)O1` (stereo not given), “inactive”.
As for `CCCCNC(=S)NCCCC`, the call was inactive.
For `Nc1ccc(C(=O)O)cc1`, the compound was classed as inactive.
Take `CCCCCCCCCC(C)=O`: the compound was classed as inactive.
With `CC1=NN(c2ccc(S(=O)(=O)O)cc2)C(=O)C1N=Nc1ccccc1` (stereo not given), the outcome was inactive.
On to `CC1(C)[C@@H]2CC[C@@]1(C)C(=O)C2`, for which the compound was classed as inactive.
As to `CC(=O)/C=C/C1C(C)=CCCC1(C)C` (stereo not given), the outcome was inactive.
Same read-out and setting: to `CCCCCCC=O` belongs “inactive”.
`O=C(O)CCC(=O)O`: the compound was classed as inactive.
With `CCCC(CC)c1ccccc1` (stereo not given), the result was inactive.
In the case of `O=C(O)/C=C/c1ccccc1`, the AC50 is 34.2 µM (active).
Consider `CCCCCCO`, for which the compound was classed as inactive.
On the same count and under the same terms, to `CCCCC(CC)COS(=O)(=O)O` (stereo not given) belongs “inactive”; to `CCCC=C(C=O)CC`, “inactive”.
As to `CN(C)Cc1cc(CN(C)C)c(O)c(CN(C)C)c1`, the outcome was inactive.
As for `C[Si]1(C)O[Si](C)(C)O[Si](C)(C)O[Si](C)(C)O[Si](C)(C)O1`, the AC50 is 50 µM (active).
As for `CC(C)(C)C1CCC(=O)CC1`, the call was inactive.
Consider `Oc1ccccc1Cc1ccccc1O`, for which the result was inactive.
Consider `O=C(Nc1ccccc1)c1cc(Cl)ccc1O`, for which the outcome was inactive.
On the same count and under the same terms, to `O=C(O)c1ccc2c(c1)C(=O)OC2=O` belongs “inactive”; to `O=S(=O)(O)c1ccc(N=Nc2c(O)ccc3ccccc23)cc1`, “inactive”.
For the compound `CC1=CCC2CC1C2(C)C` (stereo not given), the result was inactive.
The same measure, in the same setting: the entry for `O=c1c(O)c(-c2ccc(O)cc2O)oc2cc(O)cc(O)c12` is “inactive”; for `C1CNCCN1` it is “inactive”; for `CC(C)c1cc(C(C)C)cc(C(C)C)c1` it is “inactive”.
On the same count and under the same terms, the entry for `Cc1ccc(C)c(OCCCC(C)(C)C(=O)O)c1` is “inactive”; for `CCCCC(C=O)CC` (stereo not given) it is “inactive”; for `C/C=C/C=C/CCCCCCCO` it is “inactive”.
Still for that read-out and setting: to `O=C(O)c1cc(O)c2ccccc2c1O` belongs “inactive”.
Take `CCCCCC(=O)OCC`: the compound was called inactive.
On the same count and under the same terms, the entry for `N#Cc1ccc(C2CCCc3cncn32)cc1` (stereo not given) is “inactive”.
On the same count and under the same terms, to `CCOC(=O)c1ccc(C)cc1` belongs “inactive”; to `CCCCC(=O)O`, “inactive”; to `C=C[Si](OCCOC)(OCCOC)OCCOC`, “inactive”.
Regarding `CCCCCC[C@@H](O)C/C=C\CCCCCCCC(=O)OCC(O)CO` (stereo not given in full), the compound was classed as inactive.
